# Measured values taken from PubChem BioAssay (NCATS).
# Results filed as inconclusive are left out. Where a call stands in place of a potency, no number is given. Calls of active or inactive are those of the source. The call rests on the fitted dose curve; in most records, active means well fitted inhibition curve with a large enough effect; inconclusive means small, poorly fitted or top-dose-only effect; inactive means flat fitted curve, though single readings scatter. Residues, ends and D or L forms follow the SMILES beside them. *: point of attachment. Cbz = O=C(OCc1ccccc1)*
# Target: Calcium and integrin-binding protein 1 (Homo sapiens) (UniProt Q99828)
# Sequence (Q99828 whole entry, looked up): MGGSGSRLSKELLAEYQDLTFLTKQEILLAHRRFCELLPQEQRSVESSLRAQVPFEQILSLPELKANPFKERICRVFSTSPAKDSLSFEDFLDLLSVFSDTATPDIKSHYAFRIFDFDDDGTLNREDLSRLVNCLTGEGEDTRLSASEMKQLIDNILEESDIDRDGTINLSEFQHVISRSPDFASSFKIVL
# Assay: Primary qHTS for Identification of Calcium Integrin Binding Protein 1 (CIB1) Competitor (AID 1508620);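 further: GST tagged CIB1 binding a fluorescein labelled alphaIIb integrin peptide tracer; top concentration of the series differs between compounds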
# Settings: CIB1-GST / FITC-alphaIIb peptide fluorescence polarization; series mostly up to 57.7 µM
# From the text: Assay Provider: Ulhas P. Naik, PhD Sidney Kimmel Medical College Thomas Jefferson University, Philadelphia, PA Primary function of platelets is to maintain hemostasis. At the site of vascular injury, platelets adhere to adhesive proteins such as collagen and von Willebrand factor. Adherent platelets are activated and generate soluble platelet agonists such as thrombin, ADP and thromboxane A2. Following exposure of circulating platelets to these agonists, results in platelet shape change, granule secretion and activation of platelet integrin alphaIIb-beta3. Ligand binding to activated integrin alphaIIb-beta3 triggers outside-in signaling, leading to platelet aggregation, stabilization of platelet plug, and clot retraction. Upon atherosclerotic plaque rupture also causes platelet plug formation, which underlies a number of cardiovascular diseases such as myocardial infraction and stroke. A number of anti-platelet drugs such as aspirin, clopidogrel, prasugrel, vorapaxar, and eptifibatide are currently available to prevent the thrombotic complications. However, these anti-platelet agents have several limitations including inherent variability in individual responses, developing resistance, and serious bleeding side effects. For these reasons they are not suitable for long-term protection. Based on the experiences with current anti-platelet drugs, it appears that the most useful therapeutic approach is to intersect the secondary responses such as integrin outside-in signaling or recruitment of platelets by TxA2 and secreted ADP. Compounds, which can largely preserve the primary hemostatic function of platelets but inhibit secondary response will be most desired therapeutic agents for treatment of cardiovascular disease. CIB1 is a calcium integrin binding protein, which specifically interact with the alphaIIb subunit of integrin alphaIIb-beta3. Binding of CIB1 to alphaIIb regulates the outside-in signaling in platelets, which is needed for thrombus stabilization and thrombus growth. […] Therefore, we propose that discovery of a small molecule that can prevent the association of CIB1 and alphaIIb-beta3 will be a potential anti-platelet agent that can block the thrombus formation without undue effect on hemostasis. Reference: [1] Naik MU, Nigam A, Manrai P, et al. CIB1 deficiency results in impaired thrombosis: the potential role of CIB1 in outside-in signaling through integrin alpha IIb beta 3. J Thromb Haemost.
# PROTOCOL TABLES SEQUENCE No. (1, 2, 3, etc.); […] (e.g., Cells, Incubation, Reagent, etc.); VALUE and DESCRIPTION. 1; Reagent; 3 uL; Protein or buffer (4/3x) 2; Compound; 46 nL; Control inhibitor / compound library 3; Time; 15 min; Room temperature incubation 4; Reagent; 1 uL; Fluorescent labeled peptide (4x) 5; Time; 1000 rpm; Centrifuge 6; Time; 15 min; Room temperature incubation 7; Detection; Ex 480/ Em 540; ViewLux Fluorescence Read NOTES (numbers refer to sequence above) 1; Protein Mixture: C1B1-GST (final concentrations of 1 uM). […] 3; Room temperature incubation. 4; Fluorescent Labeled Peptide: FITC-aIIb (final concentration of 100 nM). Sequence of alphaIIb peptide: Acetyl-[…]-FITC (purity is 95.83%). 5; Centrifuge 1000 rpm (164 g) for 15 seconds. 6; Room temperature incubation. 7; ViewLux Fluorescent Polization Read: excitation = 480(20) / emission = 540(25) S and P; FITC Dichroic mirror.
row,Compound,Potency
1,O=C(O)C[C@H](O)C[C@H](O)C=Cc1c(C2CC2)nc2ccccc2c1-c1ccc(F)cc1,inactive
2,COC(=O)[C@@H]1CC2=CC(=O)CC[C@]2(C)[C@@]23O[C@@H]2C[C@@]2(C)[C@H](CC[C@@]24CCC(=O)O4)[C@@H]13,inactive
3,COc1ccc([C@@H]2CNC(=O)C2)cc1OC1CCCC1,inactive
4,CC(C)C[C@@H](C=O)NC(=O)[C@H](CC(C)C)NC(=O)[C@H](CC(C)C)NC(=O)OCc1ccccc1 (Cbz-Leu-Leu-Leu-aldehyde),inactive
5,C[C@@]12C(=O)OC(=O)[C@@]1(C)C1CCC2O1,inactive
6,COC1=C2C[C@@H](C)C[C@H](OC)[C@@H](O)[C@@H](C)C=C(C)[C@H](OC(N)=O)[C@@H](OC)C=CC=C(C)C(=O)NC(=CC1=O)C2=O,inactive
7,N#CC(=C(N)Sc1ccc(N)cc1)c1ccccc1C(F)(F)F,inactive
8,COc1ccc(Nc2cc(-c3cnc(N)nc3)nc(N3CCOCC3)n2)cn1,inactive
9,C=C1CCC2[C@](C)(CO)C(O)CC[C@]2(C)C1CC=C1C(=O)OCC1O (stereo not given in full),inactive
10,C#Cc1cccc(Nc2ncnc3cc(OCCOC)c(OCCO)cc23)c1,inactive
11,c1cc(N[C@@H]2CCNC2)nc(-c2cnc3ccc(-c4cn[nH]c4)cn23)c1,inactive
12,CCNC(=O)c1cc2c(-c3cc(OCCN4CCCC4)c(Cl)cc3Cl)nc(N)nc2s1,inactive
13,CCOC(=O)N1CCN([N+]([O-])=NOc2ccc([N+](=O)[O-])cc2[N+](=O)[O-])CC1,inactive
14,COc1ccc(C=Cc2cc(OC)c(OC)c(OC)c2)cc1NC(=O)[C@H](N)CO,inactive
15,C=CC(=O)N1CCc2ccc(-n3c(=O)ccc4cnc5ccc(-c6cnn(C)c6)cc5c43)cc21,inactive
16,N#CC(=Cc1ccc(O)c(O)c1)C(=O)NCc1ccccc1,inactive
17,Cc1cn([C@@H]2O[C@H](CO)[C@@H](O)[C@H]2F)c(=O)[nH]c1=O,inactive
18,CC(C(C)N1CC(=O)NC(=O)C1)N1CC(=O)NC(=O)C1 (stereo not given),inactive
19,CS(=O)(=O)N1CCc2c(-c3cnc(N)nc3)nc(N3CCOCC3)nc21,inactive
20,OCc1ccccc1O[C@@H]1O[C@H](CO)[C@H](O)[C@H](O)[C@H]1O,inactive

row,Compound,Potency
1,CCOC(=O)C=C[C@H](C[C@@H]1CCNC1=O)NC(=O)[C@@H](CC(=O)[C@@H](NC(=O)c1cc(C)on1)C(C)C)Cc1ccc(F)cc1,inactive
2,Cn1cnc(=N)c2[nH]cnc21,inactive
3,CC(C)c1cc(C(C)C)c(CC(=O)NS(=O)(=O)Oc2c(C(C)C)cccc2C(C)C)c(C(C)C)c1,inactive
4,CC1(C)O[C@@H]2C[C@H]3[C@@H]4CCC5=CC(=O)C=C[C@]5(C)[C@@H]4[C@@H](O)C[C@]3(C)[C@]2(C(=O)CO)O1,inactive
5,Cn1cc(C2=C(c3c4n(c5ccccc35)CCC(CN)C4)C(=O)NC2=O)c2ccccc21 (stereo not given),inactive
6,C=CCNC1=C2C[C@@H](C)C[C@H](OC)[C@@H](O)[C@@H](C)C=C(C)[C@H](OC(N)=O)[C@@H](OC)C=CC=C(C)C(=O)NC(=CC1=O)C2=O,inactive
7,Oc1ccc([C@@H]2Oc3ccc(O)cc3[C@@H]3CCC[C@@H]32)cc1,inactive
8,C[C@@H]1[C@H](C)CC[C@]2(C(=O)O)CC[C@]3(C)C(=CC[C@@H]4[C@@]5(C)C[C@@H](O)[C@H](O)[C@@](C)(CO)[C@H]5CC[C@]43C)[C@@H]12,inactive
9,C#CCC(Cc1cnc2nc(N)nc(N)c2n1)c1ccc(C(=O)N[C@@H](CCC(=O)O)C(=O)O)cc1 (stereo not given in full),inactive
10,C[N+]1(C)[C@@H]2C[C@@H](OC(=O)C(O)(c3cccs3)c3cccs3)C[C@H]1[C@@H]1O[C@@H]12,inactive
11,CC(C)(O)Cn1c(NC(=O)c2ccc(-c3cn[nH]c3)s2)nc2cc(CN3CCOCC3)ccc21,inactive
12,CC1(C)[C@H](O[C@H]2O[C@H](C(=O)O)[C@@H](O)[C@H](O)[C@H]2O[C@@H]2O[C@H](C(=O)O)[C@@H](O)[C@H](O)[C@H]2O)CC[C@@]2(C)[C@H]1CC[C@]1(C)[C@H]2C(=O)C=C2[C@H]3C[C@@](C)(C(=O)O)CC[C@]3(C)CC[C@]21C,inactive
13,O=C1NC(=O)[C@@H](c2cn3c4c(cccc24)CCC3)[C@H]1c1c[nH]c2ccccc12,inactive
14,CCc1ccc(C(=O)Nc2cc(CN3CCN(C)CC3)cc(C(F)(F)F)c2)cc1C#Cc1cnc2ccnn2c1,inactive
15,CNC(=O)c1cccc(-c2ccc3c(N4CCOC[C@H]4C)nc(N4CCOC[C@H]4C)nc3n2)c1,inactive
16,c1coc(CNc2ncnc3nc[nH]c23)c1,inactive
17,O=C1NC(O)CCN1[C@@H]1O[C@H](CO)[C@H](O)[C@H]1O (stereo not given in full),inactive
18,CCOc1cc2c(c(F)c1OCC)C(=N)N(CC(=O)c1cc(N3CCOCC3)c(OC)c(C(C)(C)C)c1)C2,inactive
19,N#Cc1ccc(COC[C@H]2O[C@@H](n3c(NCc4ccc(Cl)c(Cl)c4)nc4c(N)ncnc43)[C@@H](O)[C@@H]2O)cc1,inactive
20,C[C@@H](Oc1ccc2[nH]nc(C=Cc3cnn(CCO)c3)c2c1)c1c(Cl)cncc1Cl,inactive
